Screening results: PubChem, National Center for Advancing Translational Sciences (NCATS)
The full list was thinned out, with hits kept by preference.
Giardia FBPA inh = qHTS Assay for Inhibitors of Fructose-1,6-bisphosphate Aldolase from Giardia Lamblia | A8B2U2 | purified Giardia FBPA | Potency, µM (highest dose often 59.6 µM), without a hit: top-dose activity, negative = inhibition, most hits filed as inhibitors | hit rate 0.71% among 290,000; also: potency is read from the fitted curve at half-maximal effect; % is scaled to controls: 0 for no effect and ±100 for the full control effect; nearly all actives have a fitted effect of over 55% in size
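40 nM FBPA preincubated 10 min at RT with compound (up to 57.5 uM final), then substrate plus GAPDH/TPI/NAD/arsenate coupling and diaphorase/resazurin added. Fluorescence read after 20 min at RT, 525/598 nm.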
RE007 growth inh = qHTS Assay for Inhibitors of the HIV-1 protein Vpr; hit rate 0.21% among 360,000; S. pombe RE007 Vpr strain, BacTiter-Glo ATP luminescence, 24 h; Potency, µM (top dose mostly 92.2 µM), for the others: at the top dose activity change, negative = less growth, hits mostly inhibitors; active = well fitted falling curve with a large enough effect; inconclusive = small, poorly fitted or top-dose-only effect; inactive = no such curve, though single readings can be large or run the other way; also: potency is read from the fitted curve at half-maximal effect; % is scaled to controls: 0 for no effect and ±100 for the full control effect; nearly all actives have a fitted effect of over 50% in size
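Fission yeast strain RE007, carrying one chromosomally integrated HIV-1 vpr copy, was seeded at OD 0.01 in PMG+AL medium with 23 nL pinned compound. After 24 h at 30 °C and 99% humidity, viability was read by BacTiter-Glo luminescence.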
LmPK inh = qHTS Assay for Inhibitors of Leishmania Mexicana Pyruvate Kinase (LmPK); AID 1721, 2009; Potency, µM (doses to about 57.5 µM), inactives show at the highest dose activity change, negative = inhibition, most hits filed as inhibitors; purified LmPK, Kinase-Glo ATP luminescence, 1 h; hit rate 0.37% among 290,000; also: potency is read from the fitted curve at half-maximal effect; % is scaled to controls: 0 for no effect and ±100 for the full control effect
Target sequence (Q27686 whole entry, looked up): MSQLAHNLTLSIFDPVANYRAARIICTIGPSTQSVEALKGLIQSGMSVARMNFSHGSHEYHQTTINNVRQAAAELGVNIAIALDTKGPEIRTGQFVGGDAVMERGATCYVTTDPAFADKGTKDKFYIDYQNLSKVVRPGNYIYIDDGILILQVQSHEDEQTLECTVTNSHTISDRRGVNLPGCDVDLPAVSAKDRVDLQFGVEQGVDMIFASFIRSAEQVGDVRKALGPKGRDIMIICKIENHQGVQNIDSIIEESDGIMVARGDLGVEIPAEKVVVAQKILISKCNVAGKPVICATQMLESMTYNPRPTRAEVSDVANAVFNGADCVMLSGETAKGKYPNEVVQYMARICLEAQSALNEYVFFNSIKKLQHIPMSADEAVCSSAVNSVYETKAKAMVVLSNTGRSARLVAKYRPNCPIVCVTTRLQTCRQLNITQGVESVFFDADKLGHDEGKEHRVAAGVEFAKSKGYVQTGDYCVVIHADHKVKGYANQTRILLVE
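qHTS format; LmPK 0.1 nM; substrates PEP 0.5 mM and ADP 0.1 mM. One-hour room-temperature incubation, then coupled luciferase luminescence; 0.5 nM enzyme wells mark activation.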
CHX counter = Cycloheximide Counterscreen for Small Molecule Inhibitors of Shiga Toxin; cell reporter, cycloheximide protein synthesis inhibition counterscreen; max response, %; hit rate 12% among 300,000; in the data active = max response mostly above about 13%, no sharp cut-off; inactive = mostly below about 14%; also: read at 38.3 µM for the half of the compounds with a filed dose; 0% is about no effect
TbPYK inhibitor = qHTS of Trypanosoma Brucei Inhibitors | AID 624173, 2012 | Potency, µM (highest dose often 76.8 µM), inactives show top-dose activity, negative = inhibition, usual class: inhibitors | TbPYK enzyme, Kinase-Glo Plus ATP luminescence, 45 min | pyruvate kinase (Trypanosoma brucei), Q57TT1 | hit rate 0.12% among 410,000; also: potency is read from the fitted curve at half-maximal effect; % is scaled to controls: 0 for no effect and ±100 for the full control effect; nearly all actives have a fitted effect of over 50% in size
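ADP (130 uM final) triggers the TbPYK reaction after compound addition; incubation is 45 min at room temperature. Kinase-Glo Plus is then added and luminescence imaged. Normalized data are fitted to concentration-effect curves.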
Shiga toxin inh = A qHTS for Small Molecule Inhibitors of Shiga Toxin. hit rate 9.2% among 290,000. Vero cells, Shiga toxin protein synthesis inhibition reporter. inhibition, % at 38.7 µM; in the data active = inhibition mostly above about 28%, no sharp cut-off; inactive = mostly below about 43%; also: 0% is about no effect
An asterisk follows results filed as active; [ ] = remark or other dose. Unless noted, calls follow the shape of the dose curve; as a rule, active = well fitted curve in the direction sought with a large enough effect; inconclusive = small, poorly fitted or top-dose-only effect, or another doubt; inactive = no such curve, though single readings can be large; an effect the other way counts as inactive or inconclusive.

What do the screens show for `O=C(CCCOc1ccccc1)NCC1CCCO1` (configuration not stated)?
Giardia FBPA inh: 12.3%; RE007 growth inh: 2.2%; LmPK inh: 0.2%; CHX counter: 28.4*; TbPYK inhibitor: 0.8%; Shiga toxin inh: 26.4

What do the screens show for `C=CCSc1ncnc2c1oc1nc3c(cc12)COC(C)(C)C3`?
Giardia FBPA inh: -0.7%; RE007 growth inh: -3.3%; LmPK inh: 5.9%; CHX counter: 14.9*; TbPYK inhibitor: 4.3%; Shiga toxin inh: 15.7

What do the screens show for `Cc1ccc(CSC2=Nc3ccccc3C3=NC(CC(=O)NCc4cccs4)C(=O)N23)cc1` (configuration not stated)?
TbPYK inhibitor: -8.6%

Results for O=C(Nc1nccs1)c1ccc(Br)s1 ?
Giardia FBPA inh: -6.0%; RE007 growth inh: -0.2%; LmPK inh: -0.1%; CHX counter: 54.3*; TbPYK inhibitor: 2.1%; Shiga toxin inh: 60.4*

How did COc1ccc2c(c1)sc1ncc(C(=O)NCc3ccc(Cl)cc3)c(=O)n12 do in these assays?
TbPYK inhibitor: -1.3%

How did CC1=NN(C(=O)CSCc2ccccc2)C(O)(c2ccccc2)C1 (configuration not stated) do in these assays?
Giardia FBPA inh: 1.4%; RE007 growth inh: -0.3%; LmPK inh: 0.9%; CHX counter: 16.0; TbPYK inhibitor: 1.2%; Shiga toxin inh: 32.3

How did Cc1cccc(OCC(=O)Nc2cccc(C(=O)OCc3cc(=O)n4nc(C(C)C)sc4n3)c2)c1 do in these assays?
TbPYK inhibitor: -1.8%

Results for C/C(=N\NC(=O)C(=O)Nc1ccc(C)cc1)c1ccncc1 ?
Giardia FBPA inh: 4.4%; RE007 growth inh: 21.8%; LmPK inh: -2.2%; CHX counter: -1.5; TbPYK inhibitor: -0.1%; Shiga toxin inh: -10.0

What do the screens show for `COC(=O)c1ccc(N=NNc2cccc(Br)c2)cc1`?
Giardia FBPA inh: 0.6%; RE007 growth inh: -6.8%; LmPK inh: -1.7%; CHX counter: 63.4*; TbPYK inhibitor: -0.5%; Shiga toxin inh: 74.3*

How did Cc1ccc2c(c1)CCCN2C(=O)c1ccc2c(c1)OCO2 do in these assays?
Giardia FBPA inh: -12.6%; RE007 growth inh: -7.5%; LmPK inh: -3.7%; CHX counter: -3.0; TbPYK inhibitor: 2.8%; Shiga toxin inh: -0.5

Results for CC1(C)CC(=O)c2sc(NC(=O)c3ccc4ncsc4c3)nc2C1 ?
Giardia FBPA inh: 0.3%; RE007 growth inh: -1.3%; LmPK inh: -6.5%; CHX counter: 23.9*; TbPYK inhibitor: inconclusive; Shiga toxin inh: 62.2*

Results for COc1ccc(C(=O)N2CCc3ccccc32)cc1 ?
Giardia FBPA inh: 2.9%; RE007 growth inh: inconclusive; LmPK inh: -7.4%; CHX counter: 29.9*; TbPYK inhibitor: -11.3%; Shiga toxin inh: 45.9*

How did CCOC(=O)c1c(C)n(Cc2ccc3c(c2)OCO3)c2ccc(O)cc12 do in these assays?
Giardia FBPA inh: -3.7%; RE007 growth inh: -15.3%[3.69 µM]; LmPK inh: -4.4%; CHX counter: 30.2*; Shiga toxin inh: 38.2

What do the screens show for `O=C(Nc1cccc(C(=O)O)c1)Nc1ccc2c(c1)OCO2`?
Giardia FBPA inh: -4.4%; RE007 growth inh: -14.7%; LmPK inh: -7.4%; CHX counter: 29.7*; TbPYK inhibitor: -16.3%; Shiga toxin inh: 36.1*

What do the screens show for `OCCN(Cc1nc(-c2ccc3c(c2)OCO3)no1)Cc1cccs1`?
Giardia FBPA inh: 3.0%; RE007 growth inh: 6.1%; LmPK inh: 8.2%; CHX counter: 17.0; TbPYK inhibitor: -2.2%; Shiga toxin inh: 36.0*

What do the screens show for `COc1ccccc1OCC(=O)N(Cc1nc(-c2ccccc2)no1)C1CCCCC1`?
Giardia FBPA inh: -3.4%; RE007 growth inh: 3.9%; LmPK inh: -0.9%; CHX counter: 15.1*; TbPYK inhibitor: 1.3%; Shiga toxin inh: 42.9

What do the screens show for `CC(C)c1ccc(OC(=O)c2cc(-c3ccccc3)on2)cc1`?
TbPYK inhibitor: 0.1%

How did C[C@H](O/N=C1/[C@H]2O[C@@H]2[C@@H](O)[C@H]2[C@H]1CCn1c(=O)n(-c3ccccc3)c(=O)n12)c1cn([C@H]2COC[C@H]2O)nn1 do in these assays?
Giardia FBPA inh: -1.2%[12.9 µM]

What do the screens show for `O=C(O)/C=C1\NC(=O)c2ccccc21`?
Giardia FBPA inh: -0.4%; RE007 growth inh: -8.8%; LmPK inh: 3.3%; CHX counter: -1.3; TbPYK inhibitor: inconclusive; Shiga toxin inh: -10.0

How did Cn1nnnc1SCc1cccc(CSc2nnnn2C)n1 do in these assays?
Giardia FBPA inh: -6.3%; RE007 growth inh: 7.6%; LmPK inh: 0.5%; CHX counter: -4.7; TbPYK inhibitor: -4.7%; Shiga toxin inh: 14.5

Results for COc1cccc(NC(=O)NC2CCCCCCC2)c1 ?
Giardia FBPA inh: -5.2%; RE007 growth inh: -6.5%; LmPK inh: 9.3%; CHX counter: 50.3*; TbPYK inhibitor: -1.9%; Shiga toxin inh: 155.3*

How did Cc1ccc(-c2cc(C(=O)NCCc3ccccc3)c3c(-c4ccc(C)cc4)[nH]nc3n2)cc1 do in these assays?
TbPYK inhibitor: -5.6%

How did N#C/C(=C\c1ccc(O)c(O)c1)C(=O)OCCc1cccs1 do in these assays?
Giardia FBPA inh: -2.2%

Results for COc1cccc(-n2ccnc2SCC(=O)Nc2cccc3ccccc23)c1 ?
TbPYK inhibitor: -4.8%

What do the screens show for `CC1CC(O)CC(C)(C)C1` (configuration not stated)?
TbPYK inhibitor: 3.7%

What do the screens show for `Oc1ccc(/C=N/N2CCN(c3ccccn3)CC2)cc1`?
Giardia FBPA inh: 0.1%; RE007 growth inh: -12.4%; LmPK inh: 1.6%; CHX counter: 27.2*; TbPYK inhibitor: -1.5%; Shiga toxin inh: 101.3*

Results for CCOc1ccc(N(CC(=O)Nc2ccc(OC)cc2)S(C)(=O)=O)cc1 ?
Giardia FBPA inh: 4.1%; RE007 growth inh: 14.1%; LmPK inh: -2.5%; CHX counter: 39.3*; TbPYK inhibitor: -0.4%; Shiga toxin inh: 53.2*

What do the screens show for `C#CCNC(=O)/C=C/c1ccc(C)cc1`?
Giardia FBPA inh: -11.5%; RE007 growth inh: -14.1%; LmPK inh: -23.5%; CHX counter: 36.1*; TbPYK inhibitor: -1.8%; Shiga toxin inh: 45.8

Results for CCOc1ccc(NC(=O)CCc2c(C)nc3c(c(C)nn3-c3ccccc3)c2C)cc1 ?
TbPYK inhibitor: -2.5%
